# Screening data as filed in PubChem.
# Hits are enriched below; roughly 7.4% of the tested compounds scored in any of these assays.
# p53 reactivator: restores transcriptional activity of mutant p53; H1299 p53-A138V BP100-luciferase reporter, luminescence, 24 h; Potency, µM (doses to about 92.2 µM), for the others: at the top dose activity change, positive = activation, hits mostly activators; 320,000 tested, 0.063% active; also: % of control where 0% means no effect; nearly all actives have a fitted effect of over 45% in size
#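 p53-null H1299 cells stably carrying temperature-sensitive p53-A138V and a BP100-luciferase reporter were pinned with compounds (4-point, 1:5 series) and held 24 hrs at 37 deg C. Luminescence was read 10 min after detection reagent.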
# FLuc counter: counter-screen for miR-21 project: firefly luciferase inhibitors or activators; AID 588342; 360,000 tested, 6.9% active; Potency, µM (highest dose often 57.5 µM), for inactives: at the top dose activity change, negative = inhibition, actives largely listed as inhibitors; purified FLuc, Km substrates, luminescence inhibition;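 also: plate controls were vehicle for no effect and reference inhibitor for full effect; nearly all actives have a fitted effect of over 55% in size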
# Target sequence (P08659 whole entry, looked up): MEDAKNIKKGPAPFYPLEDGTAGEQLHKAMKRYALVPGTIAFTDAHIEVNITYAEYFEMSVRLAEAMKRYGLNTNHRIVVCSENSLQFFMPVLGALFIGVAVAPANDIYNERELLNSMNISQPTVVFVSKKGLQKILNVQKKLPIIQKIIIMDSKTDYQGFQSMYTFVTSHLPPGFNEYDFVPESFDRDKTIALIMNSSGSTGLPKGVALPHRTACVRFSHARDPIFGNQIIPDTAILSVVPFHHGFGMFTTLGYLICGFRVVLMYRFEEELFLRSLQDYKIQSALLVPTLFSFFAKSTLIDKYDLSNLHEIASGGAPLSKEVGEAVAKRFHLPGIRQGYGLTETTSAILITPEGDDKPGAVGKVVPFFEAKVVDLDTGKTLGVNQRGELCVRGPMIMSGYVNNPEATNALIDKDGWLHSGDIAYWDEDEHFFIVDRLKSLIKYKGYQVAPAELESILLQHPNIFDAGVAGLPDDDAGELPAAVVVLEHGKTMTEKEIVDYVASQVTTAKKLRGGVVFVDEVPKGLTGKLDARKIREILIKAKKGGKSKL
#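 Purified P. pyralis luciferase (10nM final) with 10uM D-luciferin and 10uM ATP (Km levels) in 50mM Tris acetate pH 7.5, 10mM Mg acetate, 0.01% Tween-20, 0.05% BSA; qHTS 6-point titration, ~60 µM downward; luminescence read.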
# Rab9 prom act: activates the Rab9 promoter; 320,000 tested, 2.8% active; Huh7 Rab9 promoter-luciferase reporter, luminescence, 24 h; Potency, µM (top dose mostly 9.22 µM), for inactives: at the highest dose activation, negative = inhibition, most hits filed as activators; also: % of control where 0% means no effect; nearly all actives have a fitted effect of over 60% in size
#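 Cell-based reporter: Huh7 stable for Rab9 promoter-driven luciferase, plated in reduced-serum medium with 10% FBS at 1500 cells/well, compound-treated 24 h at 37 °C, luminescence read after 10 min reagent.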
# NPC1 prom act: activators of NPC1 promoter | Huh7 NPC1 promoter luciferase reporter, 24 h | Potency, µM (series often up to 9.22 µM), for the others: at the highest dose activation, hits mostly activators | 320,000 tested, 2.4% active | AID 485313; also: % of control where 0% means no effect; nearly all actives have a fitted effect of over 60% in size
#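 Luminescence from an NPC1 promoter-driven luciferase reporter in stably transfected Huh7 cells was measured after 24 h compound treatment at 37 °C, followed by 10 min ambient incubation with luciferase detection reagent.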
# ELG1 genotox: genotoxicity induction in ELG1-luciferase HEK293T cells. 330,000 tested, 1.3% active. Potency, µM (series often up to 46 µM), for inactives: at the highest dose activity change, positive = activation, hits mostly activators. HEK293T ELG1-luciferase reporter, luminescence, 16 h; also: % of control where 0% means no effect; nearly all actives have a fitted effect of over 60% in size
#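 Step 1: seed 2,000 HEK293T ELG1-luciferase cells per well. Step 2: add compound or DMSO, incubate 16 hr at 37 °C. Step 3: ONE-Glo, 30 min at room temperature, read luminescence.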
# SMN2 splice up: enhancers of SMN2 splice variant expression | HEK293 SMN2-luciferase splicing reporter, luminescence, 30-36 h | Potency, µM (doses to about 46.1 µM), for the others: at the top dose activity change, positive = activation, hits mostly activators | 210,000 tested, 2.8% active | AID 1458; also: % of control where 0% means no effect; nearly all actives have a fitted effect of over 55% in size
#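 HEK293 cells carry an SMN2 minigene-luciferase reporter in which exon 7 inclusion puts luciferase in frame. Cells were seeded at 2000 cells/well, attached for 10-12 hours, then exposed to compounds for 30-36 hours at 37C before ONE-Glo luminescence.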
# * hit, by the source's call; ? = inconclusive; nt = no result given; [ ] = remark or other dose. Calls follow the shape of the dose curve; as a rule, active = well fitted curve in the direction sought with a large enough effect; inconclusive = small, poorly fitted or top-dose-only effect, or another doubt; inactive = no such curve, though single readings can be large; an effect the other way counts as inactive or inconclusive. Potency is read from the fitted curve at half-maximal effect.
SMILES,p53 reactivator,FLuc counter,Rab9 prom act,NPC1 prom act,ELG1 genotox,SMN2 splice up
Cc1cccc(NC(=O)CCC(=O)N/N=C/c2ccco2)c1,3%,1%,0%,-2%,0%,-5%[1.84 µM]
O=C(Nc1ccc(-n2ccc(C(F)(F)F)n2)cc1)Nc1cccc(Cl)c1,19%,11µM*,26%,19%,-1%,nt
CCCS(=O)(=O)N1CCc2ccc(NC(=O)c3ccccc3Cl)cc2C1,nt,17µM*,0%,2%,-3%,nt
COc1cc(/C=C/c2noc(-c3ccccc3O)n2)ccc1OC(C)=O,15%,12µM*,?,?,13µM*,nt
Cc1ccc(NC(=O)c2cccc(N3CCCS3(=O)=O)c2)cc1C,nt,19µM*,nt,nt,nt,nt
CCOc1ccc2oc(C(=O)Nc3ccc(N4CCOCC4)cc3)c(C)c2c1,nt,13µM*,nt,nt,nt,-30%
Cc1ccnc(NC(=O)c2ccc3c(c2)C(=O)N(CC2CCCO2)C3=O)c1 (stereo not given),-1%,21µM*,-3%,1%,7%,-1%
COc1ccc(F)cc1S(=O)(=O)n1cc(C)nc1-c1ccccc1,-10%,-1%,1%,1%,0%,3.5µM*
Cc1ccc(CNC(=O)C2CCCN(S(=O)(=O)c3cccc4nonc34)C2)cc1 (stereo not given),1%,-4%,0%,2%,9%,nt
O=C(CCS(=O)(=O)c1ccccc1)NC12CC3CC(CC(C3)C1)C2,?,12µM*,3.5µM*,3.2µM*,9.2µM*,?
CC(C)CCOc1ccc(Cn2c(=O)sc3ccccc32)cc1,nt,-4%,nt,nt,nt,-23%
CCOc1ccc(NC(=S)N2CCC(NC(=O)C3CCCCC3)CC2)cc1,1%,4%,0%,-2%,-1%,nt
C/C=C(/C)C(=O)Nc1cccc(C2=NOC3(C2)C[C@H](C(N)=O)N(C(=O)Cc2ccc([N+](=O)[O-])cc2)C3)c1 (stereo not given in full),0%,5%,-1%,-1%,5%,nt
CCCOC(=O)c1cc(NC(=O)/C=C/c2ccccc2)ccc1O,8%,15µM*,0%,0%,-8%,nt
C/C(=N\O)c1noc(C)c1C(=O)Nc1nccs1,-13%,2%,5%,1%,6%,nt
Cc1ccnc(N/C=C/C(=O)c2ccc(Br)cc2)c1,?,0.95µM*,1.1µM*,1.6µM*,?,nt
Cc1cccc2nc(Cn3c(=O)n(-c4ccccc4)c(=O)c4c5c(sc43)CCC5)cc(=O)n12,nt,6%,nt,nt,nt,9%
N#Cc1c(CSCC(=O)O)cc(=O)n2c1[nH]c1ccccc12,-1%,?,-3%,-2%,-1%,nt
O=C(COC(=O)c1ccccn1)Nc1ccc2c(c1)OCCO2,12%,nt,nt,nt,3%,nt
COc1cccc(CNC(=O)c2cccn2-c2nnc(N3CCCC3)s2)c1,nt,2%,nt,nt,nt,nt
COc1ccc(OC)c(NC(=O)Nc2nnc(N3CCC(C)CC3)s2)c1,2%,24µM*,-3%,0%,3%,-10%
COc1ccc(NC(=O)N2CCC3(CC2)CCN(S(C)(=O)=O)CC3)cc1,nt,nt,nt,nt,nt,4%
O=C(NCc1ccccc1F)C1CCCN1C(=O)Nc1ccc(Cl)cc1 (stereo not given),0%,1%,-2%,-1%,-3%,nt
CCN(c1ccccc1)S(=O)(=O)c1nnc(NC(=O)C2CCCCC2)s1,nt,2.7µM*,nt,nt,nt,nt
Cc1nc(NC(=S)NC(=O)c2cccs2)ccc1Br,?,4.8µM*,30%,6%,?,?
SMILES,p53 reactivator,FLuc counter,Rab9 prom act,NPC1 prom act,ELG1 genotox,SMN2 splice up
Cc1ccc2oc(-c3cccc(N)c3)nc2c1,?,0.76µM*,0.63µM*,1µM*,2.3µM*,nt
Cc1ccc2nc(-c3cccnc3)oc2c1,29%,8.5µM*,1.3µM*,?,?,?
COc1cc(/C=N/N(c2ccccc2)c2ccccc2)ccc1O,-2%,19µM*,-1%,-1%,1%,nt
COCc1nn2c(N)c(-c3ccccc3)cnc2c1-c1ccccc1,12%,0.85µM*,2.8µM*,2.8µM*,?,nt
O=c1oc(-c2cccs2)nc2ccccc12,15%,6%[2.3 µM],3%,1%,4%,?
CCc1ccc2c(COC(=O)C3CC(=O)N(CCc4ccccc4)C3)cc(=O)oc2c1 (stereo not given),-1%,-6%,-1%,-2%,3%,nt
Nc1[nH]c(N=NC(=O)c2ccccc2O)c2ccccc12,?,8.5µM*,2µM*,2.8µM*,15µM*,11µM*
O=C(Nc1ccc(OC(F)F)c(Cl)c1)Nc1ccc2c(c1)OCO2,18%,?,6%,18%,-3%,-12%
Fc1ccc(-c2nnn(Cc3nc4ccccc4s3)n2)cc1,18%,?,6%,0%,?,3%
Nc1nccc(/C=C/c2c(F)cccc2Cl)n1,-2%,24µM*,?,23%,?,?
Cc1noc(NS(=O)(=O)c2ccc(NC(=O)/C=C/c3ccc(Br)cc3)cc2)c1C,-1%,?,3%,-7%,6%,nt
CC(C)(Oc1ccc(Cl)cc1)C(=O)O/N=C(\N)c1ccncc1,-2%,-1%,0%,1%,0%,nt
Cc1ccc(C(=O)N(C)c2nnc(-c3ccncc3)s2)cc1,14%,17µM*,?,?,13%,30%
Cc1cc(C(=O)CSc2nnc3ccccn23)c(C)n1-c1ccccc1,-6%,0.19µM*,?,?,?,-47%
COc1cccc2cc(-c3nnc(-c4ccc(Cl)cc4)o3)c(=O)oc12,nt,1.7µM*,nt,nt,nt,0%
COC(=O)N1C(C)=Cc2ccccc2C1C/C(C)=C/C(C)=O (stereo not given),nt,nt,nt,nt,nt,-12%
COc1ccc(-c2csc(NC(=O)C3=COCCO3)n2)cc1OC,7%,?,?,?,?,nt
C=CCn1c(-c2cccs2)nc2nc3ccccc3nc21,?,19µM*,30%,29%,?,2.8µM*
CCN(c1ccc(C)cc1)S(=O)(=O)c1nnc(NC(=O)C2CCCCC2)s1,nt,11µM*,nt,nt,nt,nt
CNC(=O)c1cc2c(-c3ccccc3)nn(C)c2s1,-3%,5%,-6%,-2%,-1%,nt
C=CCNc1nc(Nc2ccccc2F)nc(OCC)n1,19%,21µM*,4µM*,4µM*,19%,11µM*
C/C(=N\Nc1nc2ccccc2[nH]1)c1ccc(N2CCOCC2)cc1,-5%,1.1µM*,?,4µM*,10%,?
COC(=O)c1c(-c2ccccc2)c[nH]c1C,3%,27µM*,-1%,3%,11%,nt
COc1cc(NC(=O)CSC2=Nc3ccccc3N=C(c3ccc(F)cc3)C2)cc(OC)c1,nt,3%,nt,nt,nt,nt
